Structures are written as SMILES. Among all 65,000 compounds or so, about 100 (0.15%) were called active. The sample as a whole holds a higher share of actives than the screen did. A number with no mark means an inactive call.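 The calls were made as follows: active = inhibition above about 50% (limit read from the data); inconclusive = inhibition over screen mean plus 3 SD, below that limit; inactive = the rest.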

Dual specificity protein phosphatase 1 (Homo sapiens), sequence (P28562 whole entry, looked up): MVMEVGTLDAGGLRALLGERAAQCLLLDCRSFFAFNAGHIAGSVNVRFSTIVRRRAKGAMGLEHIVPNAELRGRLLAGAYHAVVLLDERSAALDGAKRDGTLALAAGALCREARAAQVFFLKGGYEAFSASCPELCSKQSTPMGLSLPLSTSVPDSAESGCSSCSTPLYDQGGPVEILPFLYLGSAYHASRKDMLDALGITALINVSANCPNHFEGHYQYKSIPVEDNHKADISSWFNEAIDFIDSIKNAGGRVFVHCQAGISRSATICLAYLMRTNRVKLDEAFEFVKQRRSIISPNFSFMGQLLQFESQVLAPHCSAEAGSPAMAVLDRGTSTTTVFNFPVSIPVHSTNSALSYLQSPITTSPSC

This experiment addresses Dual specificity protein phosphatase 1 (Homo sapiens) (UniProt P28562). The experiment in a line: MKP-1 phosphatase inhibitors, primary screen, biochemical, in vitro (AID 374).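 Also: 0% = DMSO max control wells and 100% = wells with enzyme stopped by NaOH.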 The following applies: recombinant MKP-1, OMFP hydrolysis fluorescence; stronger effect = higher value;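 compounds tested at a single concentration somewhere between 10 and 100 µM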.
Turning to `COC(=O)C(C)n1cnc2c(nnn2-c2cccc(Cl)c2)c1=O` (centres undefined), the inhibition (in general, the change of the read-out against control, counted positive when it falls) is -3.96%. `COc1ccccc1-n1cnc2cc(NS(=O)(=O)c3ccccc3)ccc21`: the inhibition is -7.71%. Turning to `CC(C)Cn1c(CCC(=O)O)ccc1-c1cccs1`, the inhibition is -3.65%. Consider `Cc1cccc(N)c1SC1CCCCC1O` (centres undefined), for which the inhibition is -21.7%. Take `COc1ccc(NC(=O)c2c(SC)nsc2SC)cc1`: the inhibition was 0.33%. For `CCOc1ccc2nc(SC(CC)C(=O)Nc3cc(C)on3)sc2c1` (centres undefined), the inhibition was 2.57%. With `CCOC(=O)C1CCCN(C(=O)c2cncc(Br)c2)C1` (centres undefined), the inhibition is -1.24%. On to `Cc1cccc(N2CCN(C(c3ccccc3)c3nnnn3CC3CCCO3)CC2)c1C` (centres undefined), for which the inhibition is 20.8%. Turning to `COc1ccccc1N1CCN(C(=O)CSc2nnc(-c3ccoc3C)o2)CC1`, the inhibition was 2.49%.

With `O=C(NCCN1CCOCC1)c1ccc2c(c1)ncn2C1CCCC1`, the inhibition was -1.23%. As for `Cc1ccc(C(C(=O)NCc2ccco2)N(CC2CCCO2)C(=O)Cn2nnc3ccccc32)cc1` (centres undefined), the inhibition is 4.86%. For `Cc1c(C)c2cc3c4c(oc3c(C)c2oc1=O)CCCC4`, the inhibition is 10%.

`CCCOc1cccc(C(=O)Nc2nnn(CCC)n2)c1`: the inhibition is -1.6%.

Take `COc1ccc(S(=O)(=O)Nc2ccc(S(=O)(=O)N3CCCCC3)cc2)cc1OC`: the inhibition is -11.3%.

Turning to `CC(C)(C)n1c(=O)[nH]c2c(c1=O)CCC2`, the inhibition is 21.8%. With `COc1cccc(C2/C(=C(/O)c3ccc(F)cc3)C(=O)C(=O)N2CCN(C)C)c1` (centres undefined), the inhibition is 3.73%. Consider `Cc1cccc(N2C(=O)SC(N(CC(=O)O)c3cccc(C)c3)C2=O)c1` (centres undefined), for which the inhibition is 11.8%.

On to `CC1Cn2c(nnc2-c2cccs2)S1` (centres undefined), for which the inhibition is -6.93%.

In the case of `c1csc(CN2CCN(Cc3cccs3)C2c2cccs2)c1`, the inhibition was -1.36%.

As to `Cn1c(C(=O)N2CCC(C(N)=O)CC2)cc2c(=O)n(C)c3ccccc3c21`, the inhibition is 8.99%. With `O=C(CSc1nc2[nH]ncc2c(=O)n1-c1ccccc1)N1CCCc2ccccc21`, the inhibition was 50.2% (active). Consider `CC(C)=C(NC(=O)c1ccco1)C(=O)NCCc1nc2ccccc2[nH]1`, for which the inhibition is -31.3%.

As for `COC(=O)c1ccc(C2C3=C(Nc4nnnn42)c2ccccc2OC3)cc1` (centres undefined), the inhibition was -1.69%. In the case of `Cc1ccc(-c2noc(CSc3nnnn3-c3ccccc3)n2)cc1`, the inhibition was 0.15%. For the compound `CCCN1C(=O)C(NS(=O)(=O)c2ccc(N)cc2)(C(F)(F)F)C(C(=O)OC)=C1C` (centres undefined), the inhibition is 7.02%. Take `O=C(NC(=O)c1ccc(Cl)c(Cl)c1)OC1CCS(=O)(=O)C1` (centres undefined): the inhibition is 0.18%. With `O=C(O)CN(Cc1ccco1)S(=O)(=O)c1ccc(F)cc1`, the inhibition is -3.94%. In the case of `O=C(c1ccco1)N1CCN(CC(=O)N(C2CCCCC2)C2CCS(=O)(=O)C2)CC1` (centres undefined), the inhibition is 8.56%.

As to `CCOc1ccccc1C1CC(c2ccccc2)Nc2nc(N)nn21` (centres undefined), the inhibition was 5.12%.

With `CC(C)CNC(=O)C1CCCN(S(=O)(=O)c2ccc(-n3cnnn3)cc2)C1` (centres undefined), the inhibition was 10.4%. Regarding `CCn1c(SCC(=O)Nc2cc(C)c(Cl)cc2OC)nnc1-c1ccco1`, the inhibition was 13%. `COc1ccc(CCN2CNc3c(c(=O)n(C)c(=O)n3C)C2)cc1OC`: the inhibition was -8.44%.

As for `CC(=O)OCc1cc(=O)n(C)c(=O)n1C`, the inhibition is 15.5%.

With `O=C(Nc1c(Cl)cccc1Cl)C1CCC1`, the inhibition is -12.7%. Consider `O=C(O)CSCNC(=O)CC12CC3CC(CC(C3)C1)C2`, for which the inhibition is -17.4%. Consider `CC1=NCCN1S(=O)(=O)c1ccc(Br)c(C)c1`, for which the inhibition was -0.35%. The result for `O=S1(=O)CC(NCc2ccccc2)C(Nc2ccc(Cl)cc2)C1` (centres undefined) reads -10.7%; that for `O=C(Nc1ccccc1)N(Cc1cccnc1)Cc1ccco1`, 19.6%. Take `Cc1nc(-c2ccc(NC(=O)c3cccs3)cc2)cs1`: the inhibition was -3.52%.

Regarding `CC(C)C(C(=O)NC1CCCCC1)N(CC1CCCO1)C(=O)CNS(=O)(=O)c1ccc(F)cc1` (centres undefined), the inhibition was 42%. Consider `Cc1ccc(CNC(=O)C2CCCN(S(C)(=O)=O)C2)cc1` (centres undefined), for which the inhibition was 4.5%. Turning to `CCN(CCCNC(=O)C1CCN(S(=O)(=O)c2cnc[nH]2)CC1)c1ccccc1`, the inhibition is -3.93%. Regarding `CCOC(=O)N1CCN(Cc2oc(CO)cc(=O)c2O)CC1`, the inhibition was 30.4%. Then `CCOCCCNC(=O)c1c[nH]c2cc(C)ccc2c1=O`, with 7.4%; and `Cc1nn(-c2ccccc2)c2c1C(=O)NC(=O)C(C)(C)C2`, with -21.3%. With `CCN(CC)S(=O)(=O)c1cccc(C(=O)Nc2cc(C)nn2-c2nc(C)cc(C)n2)c1`, the inhibition is -26.4%. For `Cc1nc2ccccc2cc1O`, the inhibition is -1.94%. On to `Cc1cccc(N2CCN(C(=O)c3cc4c(=O)[nH]c5ccccc5c4n3C)CC2)c1C`, for which the inhibition was 50.9% (active). Regarding `CCCCCCn1c(CN2CCCCC2)nc2c1c(=O)n(C)c(=O)n2C`, the inhibition is 3.15%. For the compound `Nn1c(SCC(=O)NC(=O)NC2CCCC2)nnc1-c1ccccc1F`, the inhibition was -5.68%.

In the case of `CCOC(=O)CSc1nnc(-c2ccco2)n1C`, the inhibition was -29.8%.

In the case of `O=S(=O)(NCCOc1cccc2cccnc12)c1ccc(F)cc1`, the inhibition was -4.61%. Take `COc1ccccc1NC(=O)C1=C(C)NC2=C(C(=O)CCC2)C1c1ccc(C)o1` (centres undefined): the inhibition is 11.7%.

`O=C(Nc1cccnc1)c1noc2c1CCCCC2`: the inhibition was -9.22%. Turning to `CC1=NC2(CCCc3c2no[n+]3[O-])N(O)C1(C)C` (centres undefined), the inhibition is 10.4%.

In the case of `CCOC(=O)c1cc2c(n(-c3ccc(C)cc3)c1=O)CCCC2=O`, the inhibition was 3.58%. Turning to `CCS(=O)(=O)N1CCN(C(=O)c2cccs2)CC1`, the inhibition was 0.17%. Take `CCOc1ccc(NC(=O)Nc2ccc(N(C)C(C)=O)cc2)cc1`: the inhibition is 6.8%.

With `CCCC(NC(=O)c1ccccc1)c1nc2ccccc2n1Cc1ccc(C(=O)OC)o1` (centres undefined), the inhibition was -11.6%. Turning to `CC(C)COC(=O)c1ccc(NC(=O)C2C3C=CC(C3)C2C(=O)O)cc1` (centres undefined), the inhibition is 23.6%. Take `CN1c2ccccc2-c2nc3ccccc3n2C1c1ccco1` (centres undefined): the inhibition was -25.5%. Turning to `O=C(Nc1ccc(S(=O)(=O)N2CCCCC2)cc1)c1cnccn1`, the inhibition is -0.35%. Turning to `Cn1c(=O)c(C(=O)Nc2ncccn2)c(O)c2ccccc21`, the inhibition was 1.1%. On to `COc1cc(Br)cc(/C=N/c2ncn[nH]2)c1O`, for which the inhibition is -1.54%. On to `O=C(Cn1nc(Cc2cccnc2)c2ccccc2c1=O)NCC1CCCO1` (centres undefined), for which the inhibition is -5.72%. As to `CC(C)C[C@H](NC(=O)Nc1cccc(C(F)(F)F)c1)C(=O)O`, the inhibition is -11.4%. On to `CC(C)[C@H](NC(=O)Nc1ccc(S(N)(=O)=O)cc1)C(=O)O`, for which the inhibition was -4.12%. For `CN(C)CCCn1c(N)c(C#N)c2nc(C#N)c(C#N)nc21`, the inhibition is 2.01%.

Turning to `O=C(O)c1ccc(COCC(F)(F)F)cc1`, the inhibition is 5.73%. Then `O=C1c2cccnc2C(Nc2ccc(S(=O)(=O)N3CCCCCC3)cc2)N1Cc1ccccc1` (centres undefined), with 51.4% (active).

Turning to `C=C(C)Cn1c(N2CCCC2)nc2c1c(=O)[nH]c(=O)n2C`, the inhibition was 4.46%. Regarding `COc1ccc(OCC(=O)N2CCN(C(=O)COc3ccccc3)CC2)cc1`, the inhibition is 3.4%. In the case of `Cc1nnc(NC(=O)CSc2nccn2-c2cccc(C)c2C)s1`, the inhibition is -0.12%. As for `CC(=O)N1CCN(c2cccc(C)c2C)CC1`, the inhibition was 9.16%. The result for `CC(=O)Nc1cc2ccc(OC(C)=O)cc2oc1=O` reads 1.98%. With `CCC(=O)c1cc2c(cc1NC(=O)c1cccs1)OCCO2`, the inhibition is 1.58%. The result for `Cc1n[nH]c(C)c1S(=O)(=O)N1CCCC(C(=O)NCC2COc3ccccc3O2)C1` (centres undefined) reads 2.75%; that for `Cn1c(=O)c2c(nc(OCc3cccnc3)n2Cc2ccccc2)n(C)c1=O`, -22.4%; that for `COc1cccc(N2CCN(C3CC(=O)N(c4ccc(Cl)cc4)C3=O)CC2)c1` (centres undefined), 9.47%. As for `CCN(CC)P(=O)(C(NC(=O)OC)C(F)(F)C(F)(F)C(F)(F)C(F)F)N(CC)CC` (centres undefined), the inhibition was 32.7%. `OC(COc1ccccc1)Cn1cc(Br)cn1` (centres undefined): the inhibition was -0.2%. For the compound `COCCCn1c(CCC(=O)O)ccc1-c1ccc(F)cc1`, the inhibition is 33.1%. As for `CC(=O)Nc1ccc(S(=O)(=O)Nc2nc3n(n2)C(c2ccccc2)CC(=O)N3)cc1` (centres undefined), the inhibition is -6%. In the case of `CNC(=O)C1CC(=O)N(Cc2ccc3c(c2)OCO3)C(=Nc2ccc(F)cc2)S1` (centres undefined), the inhibition is 4.87%. Turning to `CCCCNC(=O)CSc1nnc(-c2ccco2)n1C`, the inhibition was 93.8% (active). With `Cc1ccc(C(=O)Nc2ccccc2C(=O)NC2CCCCC2)cc1S(=O)(=O)N1CCOCC1`, the inhibition was 15.1%. As for `COc1cccc2cc(C(=O)N(C)C)c(=O)oc12`, the inhibition was -3.65%. Then `CCOC(=O)C1C(=O)OC2(CCCC2)C1C(=O)OCC` (centres undefined), with 0.52%; and `COc1ccccc1Nc1nc(N)nc(CN(C)C2CCCCC2)n1`, with -2.91%; and `COc1ccc(C(c2nnnn2Cc2cccs2)N2CCN(c3ccccc3)CC2)cc1OC` (centres undefined), with -17.2%. Consider `CCc1ccccc1N(CC(=O)NCCSCc1ccco1)S(C)(=O)=O`, for which the inhibition was -0.33%. For the compound `CCOC(=O)N1CCN(C(=O)c2ccc3nc4cc(Cl)ccc4c(=O)n3c2)CC1`, the inhibition is -0.24%. `Cc1nc2nc3c(cn2n1)C(=O)CC(c1ccccc1)C3` (centres undefined): the inhibition is -8.11%. As to `CCCC(=O)Nc1c(O)c2ccccc2[nH]c1=O`, the inhibition is 24%.

The record behind these values is PubChem BioAssay AID374 (University of Pittsburgh Molecular Library Screening Center, 2006).
